Structures can show the parent of a compound that is named as a salt. ± gives the standard deviation of the averaged measurements.
These compounds were tested on Escherichia coli ATCC BAA-2469 (assay: percent growth inhibition of drug alone vs DMSO control; higher = more growth inhibition). Settings: antibiotic (0.125x MIC): none (0.1% DMSO); 7 µM.
Procedure: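 Prestwick drugs tested at 20 uM and 7 uM with an antibiotic at 0.125x MIC (16 mg/L when MIC >128 mg/L) against E. coli ATCC BAA-2469 (NDM-1) in CAMHB, 384-well plates, duplicate runs. Percent growth inhibition was computed from OD600 (24 h minus 0 h) relative to DMSO wells. Drug + DMSO-only wells are also given. […]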

| SMILES | percent growth inhibition of drug alone |
| --- | --- |
| NCC1(CC(=O)O)CCCCC1 [Gabapentin] | -0.379 ± 0.84% |
| O=C([O-])c1ccccc1-c1c2cc(Br)c(=O)cc-2oc2[c]([Hg+])c([O-])c(Br)cc12.[Na+].[Na+].[OH-] [Merbromin] | 0.201 ± 1.7% |
| CN1[C@@H]2CC[C@H]1C[C@@H](OC(=O)C(CO)c1ccccc1)C2 (some centres not stated) [Atropine sulfate monohydrate] | 1.11 ± 0.46% |
| C[C@]12CC[C@H](O)C[C@@H]1CC[C@@H]1[C@@H]2CC[C@]2(C)C(=O)CC[C@@H]12 [Epiandrosterone] | -0.756 ± 0.88% |
| O=C(CCCN1CCC2(CC1)C(=O)NCN2c1ccccc1)c1ccc(F)cc1 [Spiperone] | 3 ± 1.4% |
| Oc1cc(Cl)ccc1Oc1ccc(Cl)cc1Cl [Triclosan] | 103 ± 3.2% |

Same assay, conditions: antibiotic (0.125x MIC): none (0.1% DMSO); 20 µM

| SMILES | percent growth inhibition of drug alone |
| --- | --- |
| NCC1(CC(=O)O)CCCCC1 [Gabapentin] | -1.41 ± 0.8% |
| O=C([O-])c1ccccc1-c1c2cc(Br)c(=O)cc-2oc2[c]([Hg+])c([O-])c(Br)cc12.[Na+].[Na+].[OH-] [Merbromin] | 38.2 ± 18% |
| CN1[C@@H]2CC[C@H]1C[C@@H](OC(=O)C(CO)c1ccccc1)C2 (some centres not stated) [Atropine sulfate monohydrate] | -0.0722 ± 0.38% |
| C[C@]12CC[C@H](O)C[C@@H]1CC[C@@H]1[C@@H]2CC[C@]2(C)C(=O)CC[C@@H]12 [Epiandrosterone] | 1.48 ± 2.3% |
| O=C(CCCN1CCC2(CC1)C(=O)NCN2c1ccccc1)c1ccc(F)cc1 [Spiperone] | 2.07 ± 2.2% |
| Oc1cc(Cl)ccc1Oc1ccc(Cl)cc1Cl [Triclosan] | 107 ± 2.6% |
